Shown are actives, neighbours in structure and some others; about 3.4% of the full set was active somewhere.
TEAD-YAP inh – TEAD-YAP interaction inhibition | HEK-TIYL cells, TEAD-Gal4/YAP UAS-luciferase luminescence | inhibition, % at 9.12 µM | actives 1.4% (n = 640,000) | AID 1259422; in the data active = inhibition above about 32%;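 also: 0% = median of test compound wells and 100% = reference inhibitor wells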
GPR151 ag – activates the human receptor GPR151; Q8TDV0; PathHunter beta-arrestin GPR151 cells, luminescence; activation, % at 11.2 µM; actives 1% (n = 650,000); AID 1508602; in the data active = activation above about 4.9%;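 also: 0% = median of compound wells and 100% = cells with positive control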
FBW7 act – human FBW7 E3 ligase activation, primary screen; actives 0.13% (n = 650,000); normalized activity (activation), % at 26.1 µM; AID 1259310; AlphaScreen FBW7–phospho-cyclin E peptide binding, activator screen; in the data active = normalized activity above about 1.9%;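 also: purified mutant Fbw7 with reduced substrate affinity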
Target sequence (Q969H0 whole entry, looked up): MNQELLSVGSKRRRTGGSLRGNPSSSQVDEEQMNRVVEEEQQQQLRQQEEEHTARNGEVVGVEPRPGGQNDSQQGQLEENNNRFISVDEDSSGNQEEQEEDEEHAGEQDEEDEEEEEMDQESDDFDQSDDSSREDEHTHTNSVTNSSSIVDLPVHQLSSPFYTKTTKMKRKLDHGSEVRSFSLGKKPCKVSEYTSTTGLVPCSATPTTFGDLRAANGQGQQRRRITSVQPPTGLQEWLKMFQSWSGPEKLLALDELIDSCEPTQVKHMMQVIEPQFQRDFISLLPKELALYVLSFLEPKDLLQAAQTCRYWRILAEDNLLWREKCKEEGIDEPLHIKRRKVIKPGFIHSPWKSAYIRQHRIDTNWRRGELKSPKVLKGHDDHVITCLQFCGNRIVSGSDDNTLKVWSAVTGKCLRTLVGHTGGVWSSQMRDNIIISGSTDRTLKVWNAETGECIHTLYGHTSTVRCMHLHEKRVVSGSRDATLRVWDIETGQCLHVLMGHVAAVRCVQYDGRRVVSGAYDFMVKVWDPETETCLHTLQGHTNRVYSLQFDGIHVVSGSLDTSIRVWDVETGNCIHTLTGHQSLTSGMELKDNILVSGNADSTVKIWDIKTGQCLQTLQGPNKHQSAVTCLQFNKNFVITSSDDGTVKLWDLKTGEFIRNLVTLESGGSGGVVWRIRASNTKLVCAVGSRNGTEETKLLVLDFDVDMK
MITF inh – blocks human microphthalmia-associated transcription factor; actives 0.91% (n = 650,000); inhibition, % at 2.6 µM; AlphaScreen MITF homodimerization, bead proximity signal; in the data active = inhibition above about 50%;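 also: 0% = vehicle wells with protein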
Numbers without * were called inactive; ! = not confirmed by another sample.

SMILES	TEAD-YAP inh	GPR151 ag	FBW7 act	MITF inh
Brc1ccc2c3c(cccc13)-c1nc3ccccc3nc1-2	2	2	0	-15
CC1=C(C(=O)OCCOc2ccccc2)C(c2cccc(Cl)c2Cl)C2=C(CCCC2=O)N1 (stereo unspecified)	2	0	0	8
CC1=C(C(=O)Nc2ccccc2)C(c2cccc(O)c2)n2nc(C(F)(F)F)nc2N1 (stereo unspecified)	-2	1	0	16
CCOC(=O)CN1C(=O)Nc2ccc(Br)cc2C1c1ccccc1 (stereo unspecified)	7	1	1	14
Nc1nc(Nc2ccccc2)nc2c1ncn2-c1ccsc1	37*	-2	0	13
CCOC(=O)/C(=C\N(C)C)C(=O)c1cc([N+](=O)[O-])c(Cl)cc1Cl	38*	0	0	5
Cc1ccc(NC(=O)Cn2cnc3sc(C(=O)N4CCN(c5cccc(Cl)c5)CC4)c(C)c3c2=O)cc1Cl	3	-1	0	23
COc1ccc(-c2nc3cc(C)ccc3o2)cc1	69*	-7	0	0
CCOC(=O)c1ccc(NC(=O)c2cc([N+](=O)[O-])ccc2Cl)cc1	39*	1	0	11
COc1cccc(C2N(c3ccccc3)N=C(C(C)=O)N2c2ccc(C)c(C)c2)c1OCc1ccccc1 (stereo unspecified)	54*	1	0	-23
CC(C)(C)Nc1ncnc2c1cnn2-c1ccc(Cl)cc1	51*	3	0	4
O=C(Nc1ccc(Cl)cc1)c1c(Cl)nsc1Cl	76*	1	0	-22
c1ccc2c(c1)OCC(c1nc3ncc(-c4ccncc4)cc3[nH]1)O2 (stereo unspecified)	3	0	0	9
Cc1ncn(-c2ccc(Nc3nccc(-c4ccc(C#N)c(NC(C)C)c4)n3)cc2)n1	48*	0	0	1
COc1cccc(/C=C2/SC(N3CCCC3)=NC2=O)c1OC	33*	1	0	-10
CN(C)c1nc2nonc2nc1NCCc1cnn(-c2ccccc2)c1	-33	2	0	15
Cc1nnc(N/N=C/c2cc(Cl)ccc2O)[nH]c1=O	92*	2	0	127*
COc1cccc(C(=O)NC(c2ccccc2OC)c2cc(Cl)c3cccnc3c2O)c1 (stereo unspecified)	41*	-1	0	4
CCc1c(C(=O)c2ccc(C)cc2)n2c(C)csc2[n+]1-c1ccccc1	40*	2	0	2
O=C(Nc1ccc(-n2cccn2)cc1)C1CCN(Cc2nc3c(s2)CCCC3)CC1	38*	0	0	-5
COC(=O)c1ccc(NC(=O)CSc2nccn3nc(-c4ccc(F)cc4)cc23)cc1	-6	2	1	14
CC(C)(C)c1ccc(OCCON2C(=O)CCC2=O)c(Cl)c1	2	3	0	-28
Cc1nc2ccccc2n1CC(O)COc1ccc2ccccc2c1Br (stereo unspecified)	45*	-1	0	6
O=c1c2c(-c3ccccc3)csc2nc2c3ccccc3c(NCCCN3CCOCC3)nn12	-4	0	1	19
O=C(O)CSc1nc2ccccc2n1CC(=O)NC1CCCCC1	-3	-1	1.9*	1
SMILES	TEAD-YAP inh	GPR151 ag	FBW7 act	MITF inh
Cc1nn(C)c(C)c1-c1cc(Nc2ccc(Oc3ccccc3)cc2)nc(N)n1	54*	-1	0	40
COc1cc(C2Nc3ccc(C(=O)c4ccccc4)cc3NC3=C2C(=O)CC(C)(C)C3)ccc1O (stereo unspecified)	41*	0	0	-1
Cc1cccc(C)c1-n1c(=S)sc2c(=O)n(-c3ccccc3)c(SCc3ccccc3F)nc21	46*	2	0	18
Cc1ccc(NC(=O)COc2ccccc2C)c(Br)c1	-27	0	0	1
CCN(Cc1ccccc1)C(=O)c1cc(OC)c(OC)cc1[N+](=O)[O-]	-8	-1	0	7
O=C(Cc1csc(N2CCOCC2)n1)N/N=C/c1ccc(O)c(O)c1O	4	0	-1	66*
CC[n+]1c(/C=C2\Sc3cc(NC(C)=O)ccc3N2C)ccc2ccccc21	10	0	0	13
COc1ccc(C(=O)Nn2c(SCC(=O)NCC3CCCO3)nc3ccccc3c2=O)cc1 (stereo unspecified)	84*	-1	0	-4
CCC(C)(C)c1ccc(OCC(=O)Nc2cccc(C(=O)O)c2)cc1	38*	-2	0	-35
COc1cc(C2C([N+](=O)[O-])=C(N)Oc3cc(C)oc(=O)c32)ccc1O (stereo unspecified)	2	2	1	13
COc1cccc(CN(CCN(C)C)C(=O)c2cnc3ccc(-c4cn[nH]c4)cn23)c1	45*	1	0	1
CCOc1ccc(C2CC(c3c(F)cccc3Cl)n3nc(N)nc3N2)cc1 (stereo unspecified)	7	-1	0	21
Nc1c(C(=O)c2ccccc2)sc2nc3c(c(-c4ccco4)c12)CCC3	4	-1	1	11
Cc1cc(C(=O)CSc2nnc(N)s2)c(C)n1Cc1ccco1	37*	-1	0	7
O=C1c2c(O)ccc(O)c2C(=O)c2c(NCCNCCO)ccc(NCCNCCO)c21	55*	-2	-1	52*!
Nc1ncnc(N2CCCCCC2)c1[N+](=O)[O-]	49*	1	0	6
Cc1cccc(C(=O)N[C@H](C(=O)Nc2nc3ccccc3[nH]2)C(C)C)c1	66*	0	0	-11
CC1CCCN(c2ncnc3c2cnn3-c2ccc(Cl)cc2)C1 (stereo unspecified)	94*	1	0	-8
COc1cc(Nc2nc(Nc3cnccn3)nc3c2ncn3-c2ccsc2)cc(OC)c1OC	38*	-2	0	21
CCn1c(COc2ccccc2OC)nnc1SCC(=O)N(C)C	8	-1	0	4
CC(=O)NCCNC(=O)c1ccc(C(F)(F)F)cc1	-2	-2	0	-9
CCC(C)NC(=O)c1cccc(N2CCCC2=O)c1 (stereo unspecified)	-7	0	0	5
Cc1onc(-c2ccccc2)c1C1=N/C(=C\c2cccc(Br)c2)C(=O)O1	1	-1	2.2*	9
O=C(NCc1ccc(CNC(=O)C2CC2)cc1)C1CC1	0	1	0	2
COc1cc(C2CC(=O)c3c([nH]c(C(=O)OCCSC)c3C)C2)cc(OC)c1OC (stereo unspecified)	56*	5	0	7
SMILES	TEAD-YAP inh	GPR151 ag	FBW7 act	MITF inh
Cc1ccc(S(=O)(=O)N2Cc3ccccc3CC2C(=O)NCc2cccc(Oc3ccccc3)c2)cc1 (stereo unspecified)	0	-1	0	1
Cc1ccc2c(nc3s/c(=C\c4cc(Cl)ccc4OCc4ccccc4Cl)c(=O)n32)c1C	7	-1	0	1
Cc1cc(NCc2nc3ccccc3[nH]2)nc(Nc2ccc(-n3ccnc3)cc2)n1	-14	4	0	4
COc1ccc(NC(=O)N(CCCO)Cc2cc3cccc(C)c3[nH]c2=O)cc1	-3	0	0	4
CCn1nc(C(=O)Nc2cc(C)nn2-c2nc3ccccc3s2)cc1C	13	0	0	1
CC(C)CCn1c(=S)[nH]c2cc(Cl)ccc2c1=O	3	1	0	8
O=C(Nc1ccc([N+](=O)[O-])cc1)c1cccc(S(=O)(=O)Nc2cccc(F)c2)c1	33*	0	0	-11
